In all, about 320,000 compounds went through this assay and about 2,100 (0.66%) were called active. Another 53% or so got no clear call; they are omitted. Calls follow the shape of the dose curve; as a rule, active = well fitted inhibition curve with a large enough effect in the signal ratio, with a control signal flat (not every such curve was filed as active); inconclusive = small, poorly fitted or top-dose-only effect, or effect the other way, or a change in a side signal; inactive = flat fitted curve, though single readings scatter; the % refers to the signal ratio. Many of the other results were omitted from the sample, so actives are more common in it than they were.
test: qHTS Assay for Lipid Storage Modulators in Drosophila S3 Cells; conditions: BODIPY lipid droplet fluorescence, 18-24 h, cells fed with added oleic acid; cell number change: measured here: cell count max response; series mostly up to 46.1 µM; lipid storage change, negative = inhibition: at the top concentration;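 as to cell number change: cells counted by Cell Tracker Red CMTPX staining in the red channel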; as to lipid storage change, negative = inhibition: % is scaled to controls: 0 for no effect and ±100 for the full control effect
Outline: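 Laser-scanning cytometry quantifies lipid droplet accumulation (500–530 nm total intensity; droplet/cell object ratio) in oleic acid-fed (400 uM added) Drosophila S3 cells treated with a concentration series. 20 uM Triacsin C defined 100% inhibition.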
Potency is read from the fitted curve at half-maximal effect.

| Structure (SMILES) | lipid storage change, negative = inhibition | cell number change [%] | outcome | Potency |
| --- | --- | --- | --- | --- |
| CC1CC1C(=O)OCC(=O)NCc1ccccc1Cl (stereo unspecified) | – | -18.4 | – | 32.6 µM (active) |
| C/C(=N/NC(=O)CN(c1ccccc1)S(=O)(=O)c1ccccc1)c1ccccc1O | – | 19.6 | inactive | – |
| Oc1cccc(CCC2CCCCN2Cc2cn[nH]c2-c2ccc3c(c2)OCO3)c1 (stereo unspecified) | 16.7% (inactive) | 7.37 | – | – |
| CC(=O)Nc1ccc(NC(=O)C(C)OC(=O)CCc2nc3ccccc3s2)cc1 (stereo unspecified) | -3.56% (inactive) | 4.88 | – | – |
| COc1ccc(-n2nc(C(=O)NCC(=O)N3CCN(Cc4ccccc4)CC3)c3ccccc3c2=O)cc1 | – | 5.41 | – | 0.651 µM (active) |
| CN(c1ccccc1)S(=O)(=O)c1ccc(C(=O)N2CCCC2)cc1 | 15.8% (inactive) | -4.2 | – | – |
| Cc1cccc(N(CC(=O)Nc2ccccc2F)S(C)(=O)=O)c1 | – | – | – | 6.51 µM (active) |
| CSc1nc(C)c(Cl)c(C)c1C#N | 10.8% (inactive) | -6.02 | – | – |
| CCc1ccc(NC(=O)C2=CC(c3cccs3)=NS(=O)(=O)N2C)cc1 | – | – | – | 20.6 µM (active) |
| O=C(CN1C(=O)NC2(CCCCCC2)C1=O)NCc1cccs1 | – | -8.23 | inactive | – |
| c1ccc(NC(=NCc2ccco2)c2ccccc2)cc1 | – | 0.492 | inactive | – |
| CCOc1cc(C2C(C(=O)c3ccc(C)o3)=C(O)C(=O)N2CCc2ccccc2)ccc1O (stereo unspecified) | – | – | inactive | – |
| COc1ccc(NC(=O)CCNC(=O)c2ccc([N+](=O)[O-])cc2)cc1S(=O)(=O)N1CCOCC1 | -6.84% (inactive) | -1.49 | – | – |
| Cc1occc1C(=O)N1CCN(S(C)(=O)=O)CC1 | – | 15.2 | inactive | – |
| CCOC(=O)c1cc(NC(=O)CN2CCCC2)cc(C(=O)OCC)c1 | – | -1.35 | – | 2.31 µM (active) |
| O=C(Cc1ccccc1)c1ccc2c(c1)OCCO2 | 2.3% (inactive) | 9.53 | – | – |
| COc1cccc(N2CCN(C(C)C(=O)NC34CC5CC(CC(C5)C3)C4)CC2)c1 (stereo unspecified) | – | -27.6 | – | 1.3 µM (active) |
| CC(C)Nc1nc2n(c(=O)n1)CCN2C(C)C | – | 0.328 | – | 4.11 µM (active) |
| COc1cc(-c2noc(CCC(=O)NC3CCCC3)n2)cc(OC)c1OC | – | -0.87 | inactive | – |
| CC(C)=CCCC(C)CN(C)CCc1ccccn1 (stereo unspecified) | – | -0.762 | – | 18.4 µM (active) |
| CC1CCC2(CC1)NC(=O)N(CC(=O)Nc1ccc3c(c1)CCC3)C2=O (stereo unspecified) | 13% (inactive) | -0.637 | – | – |
| CN(C)c1ccc(/C=C/C(=O)c2ccc3c(c2)OCCO3)cc1[N+](=O)[O-] | 13.5% (inactive) | 33.3 | – | – |

| Structure (SMILES) | lipid storage change, negative = inhibition | cell number change [%] | outcome | Potency |
| --- | --- | --- | --- | --- |
| O/N=C1\CCCc2c1nc(-c1ccccc1F)n2O | 12.7% (inactive) | – | – | – |
| CN(C)S(=O)(=O)c1ccc(N2CCCC2)c(C(=O)Nc2ccc(C(N)=O)cc2)c1 | 16.1% (inactive) | – | – | – |
| O=C(c1ccc(N2CCN(C(=O)c3ccccc3)CC2)cc1)c1cccc(F)c1 | – | 0.901 | – | 2.06 µM (active) |
| C=CCn1c(C)c(C(C)=O)c(N2CCOCC2)nc1=S | – | -4.96 | – | 23.1 µM (active) |
| O=C(/C=C/c1cccc([N+](=O)[O-])c1)N1CCOCC1 | 11.4% (inactive) | – | – | – |
| COc1ccccc1NC(=O)CCc1c(C)[nH]c(=O)c(C#N)c1C | -20.9% (inactive) | 16.5 | – | – |
| CC(C)NC(=O)CCCOc1ccc(Cl)cc1Cl | 2.67% (inactive) | 5.02 | – | – |
| O=C(C1CC(=O)N(c2ccc(Cl)cc2)C1)N1CCC(c2nc3ccccc3[nH]2)CC1 (stereo unspecified) | 2.22% (inactive) | – | – | – |
| Nc1cnc(Br)cc1Br | 0.0052% (inactive) | -3.4 | – | – |
| COC(=O)c1[nH]c2ccc(Cl)cc2c1NC(=O)C1CC1 | 8.69% (inactive) | 1.77 | – | – |
| Cc1ccc(OCc2cc(C(=O)N(C)Cc3cnn(-c4ccccc4C)c3)no2)cn1 | – | -11.8 | – | 23.1 µM (active) |
| S=C(NCC1CCCO1)NC12CC3CC(CC(C3)C1)C2 (stereo unspecified) | 1.37% (inactive) | 5.13 | – | – |
| CC(C)(C)[C@H]1CCC(=O)N([C@H](CC#N)Cc2ccccc2)CC1 | – | -9.71 | – | 0.326 µM (active) |
| OCCC1CN(Cc2nc3c(s2)CCCC3)CCN1Cc1ccccc1 (stereo unspecified) | 8.62% (inactive) | 17.4 | – | – |
| NS(=O)(=O)c1ccc(NC(=O)CSC2=NC(=O)C(c3ccccc3)C(=O)N2)cc1 (stereo unspecified) | -4.72% (inactive) | -0.978 | – | – |
| CC(CNC(=O)CCC(=O)N1CCOc2ccccc21)c1ccccc1 (stereo unspecified) | -12.8% (inactive) | 5.19 | – | – |
| N=c1c(C(=O)NCCN2CCOCC2)cc2c(=O)n3ccccc3nc2n1CCCN1CCOCC1 | – | 8.12 | – | 7.31 µM (active) |
| O=Cc1ccc(OCC(=O)Nc2ccccc2-c2ccccc2)cc1 | 8.41% (inactive) | 18 | – | – |
| CSc1ccc(NC(=O)N2CCN(c3nc4ccccc4s3)CC2)cc1 | – | – | inactive | – |
| COc1ccc(CCNC(=O)C2CCN(S(=O)(=O)c3cnc[nH]3)CC2)cc1OC | 24.8% (inactive) | 4.12 | – | – |
| COC(=O)c1ccc(C2C(C(=O)OCC(C)C)=C(C)N=C3SCCC(=O)N32)cc1 (stereo unspecified) | -0.0854% (inactive) | -2.78 | – | – |
| COc1ccc(NCc2nnc(SCC(=O)Nc3ccc(OC)cc3OC)o2)cc1 | 8.16% (inactive) | 8.92 | – | – |

| Structure (SMILES) | lipid storage change, negative = inhibition | cell number change [%] | outcome | Potency |
| --- | --- | --- | --- | --- |
| CCO[C@H]1OC(C(=O)N2CCN(C)CC2)=C[C@@H](c2ccc(Br)cc2)[C@@H]1CCCO | 0.537% (inactive) | 4.76 | – | – |
| COC(=O)C1(C(C[N+](=O)[O-])c2ccco2)C(=O)NCC1c1ccccc1 (stereo unspecified) | – | – | inactive | – |
| Cc1cc2occ(CC(=O)Nc3nccs3)c2cc1C(C)C | – | – | inactive | – |
| COc1ccc(C2C(C(=O)NCc3cccnc3)c3ccccc3C(=O)N2C)cc1OC (stereo unspecified) | – | -17.1 | – | 2.59 µM (active) |
| O=C(CSc1nnc(-c2ccc(F)cc2)o1)NC1CCCCC1 | – | 12 | inactive | – |
| COc1cc2c(cc1OC)CN(C(=O)Nc1ccccc1)CC2 | -18.6% (inactive) | 6.01 | – | – |
| N#Cc1ccc(C(CC(=O)O)N2Cc3ccccc3C2=O)cc1 (stereo unspecified) | 1.6% (inactive) | 6.48 | – | – |
| Cc1[nH]n(-c2ccccc2)c(=O)c1C(=O)c1ccc([N+](=O)[O-])cc1 | 16.3% (inactive) | 5.62 | – | – |
| CCc1cc(C(=O)N2CCCC(CCC(=O)N3CCN(c4ccccn4)CC3)C2)no1 (stereo unspecified) | -10% (inactive) | -4.75 | – | – |
| CCOc1ccc(NC(=O)C2CCC(CNc3c(N4CCCCC4)c(=O)c3=O)CC2)cc1 (stereo unspecified) | 2.07% (inactive) | – | – | – |
| COc1ccc2[nH]cc(CCNC(=O)C3CCCCC3)c2c1 | -9.93% (inactive) | -11.3 | – | – |
| Cc1ccc(Cn2c(CN3CCOCC3)nc3c2c(=O)n(C)c(=O)n3C)cc1 | 2.04% (inactive) | 6.6 | – | – |
| CCOC(=O)CN(C(=O)COc1nc(C)cc(C)c1C#N)c1cccc(Cl)c1 | 3.11% (inactive) | 6.09 | – | – |
| N#Cc1ccc(CN2CCN(C(=O)CCNS(=O)(=O)c3ccc(F)c(Cl)c3)CC2)cc1 | – | -29 | – | 20.6 µM (active) |
| CCC(CC)C(=O)NCCc1cc2ccc(C)c(C)c2[nH]c1=O | – | – | inactive | – |
| CCCCn1c(CN2CCN(c3ccc(F)cc3)CC2)nc2c1c(=O)n(C)c(=O)n2C | 5.72% (inactive) | 2.55 | – | – |
| CCOC(=O)C1CCCN(C(=O)Cc2ccc(C)cc2)C1 (stereo unspecified) | -0.343% (inactive) | 14.8 | – | – |
| COc1ccc(CCNS(=O)(=O)c2ccc(Br)cc2)cc1OC | 10.6% (inactive) | -6.93 | – | – |
| COc1ccc(C(C)=O)cc1CSc1nnc(SCc2cc(C(C)=O)ccc2OC)s1 | 12.7% (inactive) | 7.73 | – | – |
| COc1ccc(CNC(=O)CCC(=O)Nc2nnc(CC(C)C)s2)cc1 | 0.276% (inactive) | 5.14 | – | – |
| Cc1cc(NC(=O)Nc2cccc([N+](=O)[O-])c2)no1 | 18.7% (inactive) | – | – | – |
| COC(=O)C(C)SC1=N/C(=C/c2ccc(-n3cncn3)cc2)C(=O)N1 (stereo unspecified) | -24.9% (inactive) | -12.1 | – | – |

| Structure (SMILES) | lipid storage change, negative = inhibition | cell number change [%] | outcome | Potency |
| --- | --- | --- | --- | --- |
| N/C(=N\OC(=O)c1cccc2ccccc12)c1cccnc1 | 21.2% (inactive) | 18.1 | – | – |
| O=C1CCCN1CCCNC(=S)Nc1ccccc1 | 15.3% (inactive) | -7.97 | – | – |
| OCCNCc1cc(Br)ccc1OCc1ccc(F)cc1 | -27.1% (inactive) | -0.637 | – | – |
| CCOC(=O)N1CCN(C2=C(NS(=O)(=O)c3ccc(NC(C)=O)cc3)C(=O)c3ccccc3C2=O)CC1 | – | -22.6 | – | 18.4 µM (active) |
| COc1ccc(CCNC(=O)COc2nncc3ccccc23)cc1 | – | -8.53 | inactive | – |
| O=C1NC(=S)N/C1=C/c1ccc(Oc2ccc(C(F)(F)F)cc2[N+](=O)[O-])c(Cl)c1 | -0.498% (inactive) | -6.9 | – | – |
| COCCc1nn2c(=O)cc(COC(=O)c3cc(OC)c(OC)c(OC)c3)nc2s1 | -24.2% (inactive) | – | – | – |
| COc1ccc(C(=O)Nc2ccc(NC(=O)c3cccs3)cn2)cc1 | – | 12.4 | – | 10.3 µM (active) |
| COC(=O)c1ccc(COc2ccccc2/C=N/NS(=O)(=O)c2ccccc2)cc1 | -8.74% (inactive) | -14.9 | – | – |
| CC(=O)Nc1ccc(S(=O)(=O)NCCC(=O)OCc2nc(N)nc(Nc3ccccc3C)n2)cc1 | 9.3% (inactive) | 3.4 | – | – |
| Cc1ccccc1NCN1C(=O)C2CCC(C)(C1=O)C2(C)C (stereo unspecified) | -4.09% (inactive) | -11.4 | – | – |
| CN(C)c1ccc(S(=O)(=O)NCC(=O)NCc2ccccc2)cc1[N+](=O)[O-] | 24.8% (inactive) | 21.7 | – | – |
| O=C(NC1CCCCC1)C(c1ccncc1)N(C(=O)Cc1cccs1)c1ccccc1 (stereo unspecified) | 12.7% (inactive) | 12.4 | – | – |
| COc1ccc(CN(Cc2ccc(OC)cc2)S(=O)(=O)c2ccc(-n3cnnn3)c(C)c2)cc1 | -11.8% (inactive) | -0.43 | – | – |
| Clc1cc(CSc2ccccc2)nc(-c2ccccc2)n1 | – | – | inactive | – |
| Cc1ccc(-n2c(C)cc(/C=N/NC(=O)c3ccncc3)c2C)cc1 | – | – | inactive | – |
| CCc1ccc(NC(=O)CSc2nc(-c3ccc(C)cc3)nc3c2Cc2c(CO)cnc(C)c2O3)cc1 | -8.05% (inactive) | -9.8 | – | – |
| Cc1ccc(N=Cc2c(O)n(C)c(=O)n(C)c2=O)nc1 | 1.38% (inactive) | 3.34 | – | – |
| COc1ccccc1CN(C)C(=O)CN1C(=O)c2ccccc2C1=O | – | 14.5 | inactive | – |
| O=C(Cc1c(Sc2ccccc2)c2ccccc2n1Cc1ccccc1)NCCO | – | – | – | 13 µM (active) |
| CC1OC2(OC1C)C(=O)Nc1ccccc12 (stereo unspecified) | – | – | inactive | – |
